According to the supplement of paper PMC7695840:
Where a name gives a salt, the structure may show the parent alone.

system: Staphylococcus aureus MW2 (mecA+); assay: normalized DsRed fluorescence (growth of mecA+ strain) (fraction of control range); higher = more growth of mecA+ strain; settings: compound concentration: 150 uM; cefoxitin: subinhibitory; fluorescent label: DsRed
Outline: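 Pre-induced S. aureus MW2 cells carrying the gene (DsRed) and deletion cells lacking it (GFP) were combined 1:1 in LB containing a subinhibitory antibiotic dose set each day, then dispensed at 5 µL/well onto 150 μM compound (1.5% DMSO) in 1536-well plates as a single replicate. After 20 h at 37 °C and 90% humidity without shaking, DsRed (540/590) and GFP (485/520) were read. Each channel was scaled per plate between the medians of the single-strain controls, and plates with high untreated ratios and rows with DsRed/GFP >10 were excluded.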

Compound | normalized DsRed fluorescence
O=C(CCBr)N1CCN(C(=O)CCBr)CC1 | 0.794
CCCCCCOC(=O)NC(=N)c1ccc(NCc2nc3cc(C(=O)N(CCC(=O)OCC)c4ccccn4)ccc3n2C)cc1 [BIBR-1048 (Dabigatran)] | 0.815
OC(CCN1CCCCC1)(c1ccccc1)C1CC2C=CC1C2 (stereo not given) [Biperiden hydrochloride] | 0.714
CC(=O)CCCCn1c(=O)c2c(ncn2C)n(C)c1=O | 0.952
COC(=O)C1=C(C)NC(C)=C(C(=O)OCCN(C)Cc2ccccc2)C1c1cccc([N+](=O)[O-])c1 (stereo not given) | 1.02
COCCCOc1ccnc(C[S+]([O-])c2nc3ccccc3[nH]2)c1C (stereo not given) | 0.865
O=C(C1CCCCC1)N1CC(=O)N2CCc3ccccc3C2C1 (stereo not given) | 0.542
CN1CCC(=C2c3ccccc3CCc3cccnc32)CC1 | 0.798
CCOC(=O)[C@H](CCc1ccccc1)N[C@@H](C)C(=O)N1[C@H](C(=O)O)C[C@@H]2CCC[C@@H]21 | 0.71
CC(=O)[C@H]1CC[C@H]2[C@@H]3C[C@H](C)C4=CC(=O)CC[C@]4(C)[C@H]3[C@@H](O)C[C@]12C | 0.378
CN(C)CCC=C1c2ccccc2C=Cc2ccccc21 | 1.21
CC(C)COCC(CN(Cc1ccccc1)c1ccccc1)N1CCCC1 (stereo not given) | 0.96
Nc1nc(O)c2ncn(CCC(CO)CO)c2n1 | 0.941
NC[C@@H]1O[C@@H](O[C@H]2[C@H](O)[C@@H](O[C@H]3O[C@H](CO)[C@@H](O)[C@H](N)[C@H]3O)[C@H](N)C[C@@H]2N)[C@@H](O)[C@H](O)[C@H]1O | 0.795
C[C@@H]1O[C@@H](OC[C@H]2O[C@@H](Oc3c(-c4ccc(OCCO)c(OCCO)c4)oc4cc(OCCO)cc(O)c4c3=O)[C@H](O)[C@@H](O)[C@@H]2O)[C@H](O)[C@H](O)[C@H]1O [Troxerutin] | 0.471
CC1(C)[C@@H](OC(=O)CCC(=O)O)CC[C@]2(C)[C@H]3C(=O)C=C4[C@@H]5C[C@@](C)(C(=O)O)CC[C@]5(C)CC[C@@]4(C)[C@]3(C)CC[C@@H]12 | 0.249
NC[C@H](O)c1ccc(O)c(O)c1 | 1.06
CN1CCN2c3ccccc3Cc3ccccc3C2C1 (stereo not given) | 1.52
COc1cc(Nc2ncc(F)c(Nc3ccc4c(n3)N(COP(=O)(O)O)C(=O)C(C)(C)O4)n2)cc(OC)c1OC | 0.602
COc1cc2c(cc1Cc1cccc(Cl)c1F)c(=O)c(C(=O)O)cn2[C@H](CO)C(C)C [Elvitegravir (GS-9137)] | 0.102

Compound | normalized DsRed fluorescence
Nc1c(Br)cc(Br)cc1CN[C@H]1CC[C@H](O)CC1 [Ambroxol HCl] | 0.849
COc1cc2nc(N(C)CCCNC(=O)C3CCCO3)nc(N)c2cc1OC (stereo not given) | 0.686
Clc1cccc(Cl)c1NC1=NCCN1 | 0.663
CC1(C)S[C@@H]2[C@H](NC(=O)COc3ccccc3)C(=O)N2[C@H]1C(=O)O | 0.0783
CS(=O)(=O)c1ccc(C2=C(c3ccccc3)C(=O)OC2)cc1 | 0.89
COc1cc(Nc2ncc(F)c(Nc3ccc4c(n3)N(COP(=O)(O)O)C(=O)C(C)(C)O4)n2)cc(OC)c1OC [R788 (Fostamatinib)] | 0.475
COC(=O)C1=C(C)NC(C)=C(C(=O)OC(C)C)C1c1cccc2nonc12 (stereo not given) | 1.51
Nc1cccc2c1CN(C1CCC(=O)NC1=O)C2=O (stereo not given) [Lenalidomide] | 0.974
Cc1ccc(Nc2c(F)cccc2Cl)c(CC(=O)O)c1 | 0.183
CN(C)CCOc1ccc(/C(=C(/CCCl)c2ccccc2)c2ccccc2)cc1 | 0.0394
CC1=C(CC(=O)O)c2cc(F)ccc2/C1=C\c1ccc([S+](C)[O-])cc1 (stereo not given) | 0.476
COC1=CC(=O)C[C@@H](C)[C@]12Oc1c(Cl)c(OC)cc(OC)c1C2=O | 0.425
CC(=O)OCC(=O)[C@@]1(O)CC[C@H]2[C@@H]3CCC4=CC(=O)CC[C@]4(C)[C@@]3(F)[C@@H](O)C[C@@]21C | 0.642
CNCc1ccc(-c2[nH]c3cc(F)cc4c3c2CCNC4=O)cc1 | 0.641
C#C[C@]1(O)CC[C@H]2[C@@H]3CCc4cc(O)ccc4[C@H]3CC[C@@]21C [Ethinyl Estradiol] | 0.449
CCCCC(=O)O[C@]1(C(=O)CO)CC[C@H]2[C@@H]3CCC4=CC(=O)CC[C@]4(C)[C@H]3[C@@H](O)C[C@@]21C | 0.447
Cc1c(OCC(F)(F)F)ccnc1C[S@@+]([O-])c1nc2ccccc2[nH]1 | 0.452
CN1CCCN=C1COC(=O)C(O)(c1ccccc1)C1CCCCC1 (stereo not given) | 0.63
c1cnc2cc3c(cc2n1)[C@@H]1CNC[C@H]3C1 [Varenicline tartrate] | 0.508
Clc1ccc(C(Cn2ccnc2)OCc2ccc(Sc3ccccc3)cc2)c(Cl)c1 (stereo not given) [Fenticonazole nitrate] | 0.0182
